Here are results for 22 molecules from PubChem BioAssay (NCATS).

“And” between values parts separate entries of the source, which are not always exact repeats. Equal entries are not always repeated. Records with an inconclusive call do not appear. The source made the active and inactive calls. The call rests on the fitted dose curve; in most records, active means well fitted inhibition curve with a large enough effect; inconclusive means small, poorly fitted or top-dose-only effect; inactive means flat fitted curve, though single readings scatter.

One test is described as follows: qHTS for identification of novel therapeutic agents for treatment of microphthalmiaassociated transcription factor (MiT) renal cell carcinoma (RCC) (AID 1963991). Conditions: TFE3-RCC UOK109 viability, CellTiter-Glo, 48 h; measured here: UOK109 Z-AUC; stronger effect = lower value. Put shortly: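 Viability of three TFE3-fusion renal carcinoma lines measured by CellTiter-Glo after 48 h treatment with each of 1912 compounds at 11 concentrations. Responses scaled between DMSO (100%) and empty wells (0%) before curve fitting.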
`Cc1onc(-c2ccccc2Cl)c1C(=O)N[C@@H]1C(=O)N2[C@@H]1SC(C)(C)[C@@H]2C(=O)O`: the z-score came to 1.22.

Molecule `CC(C)OC(=O)OCOP(=O)(CO[C@H](C)Cn1cnc2c(N)ncnc21)OCOC(=O)OC(C)C` returned a z-score of 0.412.

`CC1CC2C3CCC4=CC(=O)C=C[C@]4(C)[C@@]3(F)[C@@H](O)C[C@]2(C)[C@@]1(O)C(=O)CO` (stereo partly specified) returned a z-score of 0.936.

The same test, now with this note: TFE3-RCC viability, CellTiter-Glo, 48 h; measured here: UOK124 Z-AUC; stronger effect = lower value.
Molecule `Cc1onc(-c2ccccc2Cl)c1C(=O)N[C@@H]1C(=O)N2[C@@H]1SC(C)(C)[C@@H]2C(=O)O` registered a z-score of 0.834.

As to `CC(C)OC(=O)OCOP(=O)(CO[C@H](C)Cn1cnc2c(N)ncnc21)OCOC(=O)OC(C)C`, the z-score was 0.776.

Molecule `CC1CC2C3CCC4=CC(=O)C=C[C@]4(C)[C@@]3(F)[C@@H](O)C[C@]2(C)[C@@]1(O)C(=O)CO` (stereo partly specified) yielded a z-score of 0.693.

The same test, now with this note: TFE3-RCC viability, CellTiter-Glo, 48 h; measured here: UOK145 Z-AUC; stronger effect = lower value.
Turning to `Cc1onc(-c2ccccc2Cl)c1C(=O)N[C@@H]1C(=O)N2[C@@H]1SC(C)(C)[C@@H]2C(=O)O`, the z-score was 1.69.

`CC(C)OC(=O)OCOP(=O)(CO[C@H](C)Cn1cnc2c(N)ncnc21)OCOC(=O)OC(C)C` showed a z-score of 0.601.

Consider `CC1CC2C3CCC4=CC(=O)C=C[C@]4(C)[C@@]3(F)[C@@H](O)C[C@]2(C)[C@@]1(O)C(=O)CO` (stereo partly specified), for which the z-score came out at 0.527.

The nature of the next test: qHTS profiling for inhibitors of Plasmodium falciparum proliferation (AID 504749).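 Further: 0% = DMSO vehicle and full inhibition = artemisinin control; nearly all actives have a fitted effect of over 60% in size.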 As to conditions: P. falciparum in erythrocytes, SYBR Green DNA, 72 h; at 12.8 µM (top of the series); parasite line A. Put shortly:
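SYBR Green fluorescence (ex 485 nm, em 535 nm) reports parasite DNA after 72 h compound exposure of infected red cells at 0.3% parasitemia, 2.5% hematocrit; signal normalized to 0.29 uM artemisinin and vehicle wells.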
As to `COC(=O)Nc1nc2ccc(C(=O)c3ccccc3)cc2[nH]1`, the activity, negative = inhibition was 5.97% (inactive).

Consider `COC(=O)Nc1nc2ccc(Sc3ccccc3)cc2[nH]1`, for which the activity, negative = inhibition is 5.04% (inactive).

Turning to `CC(C)(Sc1cc(C(C)(C)C)c(O)c(C(C)(C)C)c1)Sc1cc(C(C)(C)C)c(O)c(C(C)(C)C)c1`, the activity, negative = inhibition was 6.04% (inactive).

The same test, now with this note: P. falciparum in erythrocytes, SYBR Green DNA, 72 h; at 12.8 µM (top of the series); parasite line B.
As for `COC(=O)Nc1nc2ccc(C(=O)c3ccccc3)cc2[nH]1`, the activity, negative = inhibition is 9.61% (inactive).

As to `COC(=O)Nc1nc2ccc(Sc3ccccc3)cc2[nH]1`, the activity, negative = inhibition is -0.246% (inactive).

With `CC(C)(Sc1cc(C(C)(C)C)c(O)c(C(C)(C)C)c1)Sc1cc(C(C)(C)C)c(O)c(C(C)(C)C)c1`, the activity, negative = inhibition was 8.09% (inactive).

Still in this test, the particulars now being: P. falciparum in erythrocytes, SYBR Green DNA, 72 h; at 28.7 µM (top of the series); parasite line A.
Consider `S=P(N1CC1)(N1CC1)N1CC1`, for which the activity, negative = inhibition was -0.685% (inactive).

In the case of `COc1ccc(-c2ccc3cc(C(=O)O)ccc3c2)cc1C12CC3CC(CC(C3)C1)C2`, the activity, negative = inhibition is 6.34% (inactive).

`CNNCc1ccc(C(=O)NC(C)C)cc1`: the activity, negative = inhibition was 0.0651% (inactive).

Turning to `CCc1cc(C(N)=S)ccn1`, the activity, negative = inhibition is -0.167% (inactive).

With `CCCc1nc(C)c2c(=O)[nH]c(-c3cc(S(=O)(=O)N4CCN(CC)CC4)ccc3OCC)nn12`, the activity, negative = inhibition was -13.4% (inactive).

As for `Cc1nnc(NS(=O)(=O)c2ccc(N)cc2)s1`, the activity, negative = inhibition is 1.45% (inactive).

Take `Nc1nc(N)c2nc(CNc3ccc(C(=O)NC(CCC(=O)O)C(=O)O)cc3)cnc2n1` (stereo unspecified): the activity, negative = inhibition is 3.54% (inactive).

For the molecule `CCOC(=O)[C@H](CCc1ccccc1)N[C@H]1CS[C@H](c2cccs2)CN(CC(=O)O)C1=O`, the activity, negative = inhibition is -33.7% (inactive).

With `CCc1c2c(nc3ccc(OC(=O)N4CCC(N5CCCCC5)CC4)cc13)-c1cc3c(c(=O)n1C2)COC(=O)[C@]3(O)CC`, the activity, negative = inhibition is -1.15% (inactive).

`CC(C)NCC(O)c1ccc(NS(C)(=O)=O)cc1` (stereo unspecified): the activity, negative = inhibition was -2.6% (inactive) and 1.55% (inactive).

Consider `CC(C)OC(=O)C(C(=O)OC(C)C)=C1SC=CS1`, for which the activity, negative = inhibition is 2.72% (inactive).

For the molecule `CC[C@H](C)C(=O)O[C@H]1C[C@@H](C)C=C2C=C[C@H](C)[C@H](CC[C@@H]3C[C@@H](O)CC(=O)O3)[C@H]21`, the activity, negative = inhibition is -2.1% (inactive).

With `O=c1cc(O)c(Cl)c[nH]1`, the activity, negative = inhibition is -6.01% (inactive).

As for `CC(=O)Oc1ccccc1C(=O)Nc1ncc([N+](=O)[O-])s1`, the activity, negative = inhibition was 1.42% (inactive).

As for `COc1ccc(C(=O)CC(=O)c2ccc(C(C)(C)C)cc2)cc1`, the activity, negative = inhibition is 0.965% (inactive).

Consider `CNC1CCCN(c2c(F)cc3c(=O)c(C(=O)O)cn(C4CC4)c3c2OC)C1` (stereo unspecified), for which the activity, negative = inhibition is 5.3% (inactive).
